MEP2 TOR yeast: alters MEP2-GFP fluorescence in TOR pathway yeast screen; S. cerevisiae MEP2-GFP strain, flow cytometry GFP, 3 h; 100% = DMSO control level; GFP response vs DMSO, % at 10 µM; hit rate 0.51% among 330,000;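 active = GFP response versus DMSO above a set limit, roughly screen mean plus 3 SD, cut at about 180% in these data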;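 also: median GFP fluorescence of the barcode-gated MEP2-GFP cells per well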
LAP4 TOR yeast: yeast TOR pathway LAP4-GFP modulation. hit rate 0.34% among 320,000. S. cerevisiae LAP4-GFP multiplex, flow cytometry GFP, 3 h; median GFP as percent of DMSO wells. GFP response vs DMSO, % at 10 µM;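 active = GFP response vs DMSO above a set limit, about the screen mean plus 3 SD, cut at about 150% in these data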
CIT2 TOR yeast: alters CIT2-GFP fluorescence in TOR pathway yeast screen; AID 2029; hit rate 0.065% among 320,000; S. cerevisiae CIT2-GFP strain, flow cytometry, 3 h; 100 means same as DMSO wells; GFP response vs DMSO, % at 10 µM;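 active = GFP response relative to DMSO above a set limit, near the screen mean plus 3 SD, cut at about 150% in these data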;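 also: ratio of well median GFP fluorescence to mean of DMSO wells on the plate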
AGP1 TOR yeast: alters AGP1-GFP fluorescence in TOR pathway yeast screen | S. cerevisiae AGP1-GFP multiplex flow cytometry, 3 h; GFP as percent of DMSO wells | GFP response vs DMSO, % at 10 µM | hit rate 0.02% among 320,000 | AID 2066;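 active = GFP response relative to DMSO above a set limit, near screen average plus 3 SD, cut at about 150% in these data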;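 also: median GFP channel fluorescence of the gated AGP1 strain per well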
RPL19A-GFP yeast: modulators of TOR pathway RPL19A-GFP in S. cerevisiae; S. cerevisiae RPL19A-GFP strain, flow cytometry, 3 h; stronger effect = lower value; percent response vs DMSO, % at 10 µM; hit rate 0.3% among 330,000; AID 2025;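 active = percent response vs DMSO below 50%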;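 also: median channel GFP fluorescence of the barcoded RPL19A-GFP strain; ratio of sample median GFP to plate DMSO average so 100% = DMSO; lower means less RPL19A-GFP as with rapamycin TOR inhibition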
LAP4-GFP pick2: second confirmation of modulators of TOR reporter LAP4-GFP in yeast; shares compounds with LAP4 TOR yeast; S. cerevisiae LAP4-GFP strain, flow cytometry GFP, 3 h; GFP response vs DMSO, % at 10 µM; hit rate 20% among 590;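 active = GFP signal as percent of the solvent control above about 150%, meaning raised reporter expression, limit read from the data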;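 also: ratio of well median GFP fluorescence to plate DMSO mean so 100% = DMSO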
MEP2 cherry2: second confirmation of modulators of TOR reporter MEP2-GFP in yeast; shares compounds with LAP4 TOR yeast; S. cerevisiae MEP2-GFP strain, flow cytometry GFP, 3 h; GFP response vs DMSO, % at 10 µM; hit rate 10% among 590; AID 2622;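 active = GFP signal above 150% of the solvent control wells, that is a rise of more than half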;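 also: median channel GFP fluorescence of all gated yeast cells per well; ratio of median GFP to plate DMSO average so 100% = DMSO level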
RPL19A-GFP pick2: yeast RPL19A-GFP TOR reporter modulation, second cherry pick | shares compounds with LAP4 TOR yeast | S. cerevisiae RPL19A-GFP strain, flow cytometry GFP, 3 h; stronger effect = lower value; 100% means same as DMSO wells | GFP response vs DMSO, % at 10 µM | hit rate 3% among 590 | AID 2623;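 active = under 65% GFP response relative to DMSO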;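 also: median GFP channel fluorescence per well over the all cells gate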
CIT2-GFP pick2: reconfirmed modulator of CIT2-GFP TOR reporter in yeast | shares compounds with LAP4 TOR yeast | S. cerevisiae CIT2-GFP strain, flow cytometry GFP, 3 h; DMSO control wells read 100% | GFP response vs DMSO, % at 10 µM | hit rate 8% among 590 | AID 2624;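 active = GFP response vs DMSO above about 150%, limit read from the data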;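 also: median green fluorescence per well over all gated yeast cells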
AGP1-GFP pick2: second confirmation of modulators of TOR reporter AGP1-GFP in yeast. AID 2643. 590 tested, under 10 active. S. cerevisiae AGP1-GFP strain, flow cytometry GFP, 3 h. percent response vs DMSO, % at 10 µM. shares compounds with LAP4 TOR yeast;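 active = over 150 percent of DMSO response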;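 also: median GFP channel fluorescence over all cells without mother daughter split; sample median GFP divided by mean DMSO control so 100% equals DMSO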
Yeast autofluor: compound is autofluorescent in yeast s288c cells; shares compounds with LAP4 TOR yeast; S. cerevisiae s288c, 520 nm autofluorescence, flow cytometry, 3 h; stronger effect = higher value; zero means same as solvent-only cells; fluorescence change (kMESF span) at 33 µM; 610 tested, under 10 active; AID 2757;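 active = fluorescence span over the dose series, or activity score, above about 33, limit read from the data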
s288c autofl DR: yeast s288c autofluorescence artifact in dose response. 110 tested, under 10 active. S. cerevisiae s288c parental, compound autofluorescence, flow cytometry, 3 h. shares compounds with LAP4 TOR yeast. AID 488829. fluorescence change (span) at 33 µM;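 active = fluorescence change span, or the activity score built from it, above 25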
TORC1 bypass gr: wildtype yeast growth loss with TORC1 bypass cells unaffected; shares compounds with LAP4 TOR yeast; S. cerevisiae BY4741 spot growth rating, 48-72 h; stronger effect = lower value; growth rating (0-3) at 30 µM; 120 tested, under 10 active;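 active = growth rating at most 1 for wild type yeast while the TORC1 bypass strain still grows fully, rated 3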
Starred values were filed as active, the others as inactive; · = no result shown; + = active, no number; [ ] = dose if it differs, or a comment. A selection: hits, their analogues and other compounds. The true share with any hit is near 0.93%.

SMILES	MEP2 TOR yeast	LAP4 TOR yeast	CIT2 TOR yeast	AGP1 TOR yeast	RPL19A-GFP yeast	Yeast autofluor	others
CC1CCC(C(C)C)C(OP(=O)(c2ccc(N(C)C)cc2)C(O)c2cccnc2)C1 (stereo not given)	232*[may fluoresce green]	150	234*[may fluoresce green]	113	119	·	LAP4-GFP pick2=95;MEP2 cherry2=108;RPL19A-GFP pick2=102;CIT2-GFP pick2=106;AGP1-GFP pick2=103
CCN1/C(=C/C(C)=C/c2sc3ccccc3[n+]2CC)Sc2ccccc21	102	188*	61	69	50	2.1
Cc1cc(C)c(C)c(S(=O)(=O)ON2C(=O)c3ccccc3C2=O)c1C	92	248*	82	69	99	0.81
COc1ccc(/C=C2\N=C(C)OC2=O)cc1[N+](=O)[O-]	89	161*	91	87	98	·	LAP4-GFP pick2=135;MEP2 cherry2=110;RPL19A-GFP pick2=102;CIT2-GFP pick2=101;AGP1-GFP pick2=99
COc1ccc(Cc2nc3ccc(C(=O)N(C)C(C)c4ccon4)cc3o2)cc1 (stereo not given)	82	190*	98	106	101	·	LAP4-GFP pick2=100;MEP2 cherry2=101;RPL19A-GFP pick2=98;CIT2-GFP pick2=96;AGP1-GFP pick2=100
Cc1[nH]c2ccccc2c1/C=N/NC(=O)C1CC1(c1ccccc1)c1ccccc1 (stereo not given)	110	90	112	99	103	·
O=C(CC(=O)c1ccccc1)Nc1cc(C(F)(F)F)ccc1Cl	105	99	92	94	106	·	LAP4-GFP pick2=100;MEP2 cherry2=112;RPL19A-GFP pick2=101;CIT2-GFP pick2=102;AGP1-GFP pick2=99
CC(C)CCNC(=S)Nc1ccc([N+](=O)[O-])cc1	95	87	94	93	96	·
O=C1CCCN1Cc1ccccc1	97	109	94	92	99	·
O=C(NCCN1CCCC1)c1ccc(Cn2c(=S)[nH]c3cc4c(cc3c2=O)OCO4)cc1	104	153*	87	111	83	·	LAP4-GFP pick2=101;MEP2 cherry2=94;RPL19A-GFP pick2=99;CIT2-GFP pick2=106;AGP1-GFP pick2=97
COc1cccc(/C=N/Nc2ccc([N+](=O)[O-])cn2)c1O	113	156*	97	99	97	0.51	LAP4-GFP pick2=161*;MEP2 cherry2=114;RPL19A-GFP pick2=94;CIT2-GFP pick2=106;AGP1-GFP pick2=91
CCN(CC)c1ccc(C(NC(C)=O)NC(C)=O)cc1	96	91	93	96	·	·
Cc1ccc(S(=O)(=O)NCC(=O)NCC2COc3ccccc3O2)cc1C (stereo not given)	96	98	98	94	97	·
C#CCOCCOCCOCCNc1nc(N2CCN(C(=O)CCCCCCCCCCNC(=O)Cn3cc(C[C@@H](C)O)nn3)CC2)nc(N2CCN(C(=O)CCCCCCCCCCNC(=O)[C@H](CCCCN)n3cc(C[C@@H](C)CC)nn3)CC2)n1	88	129	96	86	80	·
O=C(CSC1=NS(=O)(=O)c2cc(F)ccc2N1)NCc1ccccc1Cl	115	102	97	99	98	·
CCOC(=O)c1c(C)oc2c1c(C(c1cccnc1)N1CCOCC1)c(O)c1ccccc12 (stereo not given)	85	160*	72	77	80	2.1	s288c autofl DR=1.1;TORC1 bypass gr=3
N/C(Cc1ccc(Cl)cc1Cl)=N\OC(=O)c1ccccc1	121	170*	119	41	87	7.7
Cc1cc([N+](=O)[O-])ccc1NC(=O)Nc1ccc(F)cc1F	109	171*	71	52	59	·	LAP4-GFP pick2=101;MEP2 cherry2=102;RPL19A-GFP pick2=96;CIT2-GFP pick2=100;AGP1-GFP pick2=97
Cc1cccc(/C=C/C(=O)c2ccc([N+](=O)[O-])o2)c1	84	176*	80	61	90	9.7	LAP4-GFP pick2=247*;MEP2 cherry2=150*;RPL19A-GFP pick2=93;CIT2-GFP pick2=157*;AGP1-GFP pick2=102
Clc1cc(Cl)cc(Nc2cc(NC3CCCCC3)nc(NCc3ccccc3)n2)c1	·	·	·	·	·	·	s288c autofl DR=0.37;TORC1 bypass gr=3
S=C(NCCNCc1ccccc1)NC1CCCCC1	140	91	93	57	52	·	LAP4-GFP pick2=101;MEP2 cherry2=100;RPL19A-GFP pick2=101;CIT2-GFP pick2=101;AGP1-GFP pick2=102
COC(=O)c1sc(NC(=S)NNC(=O)c2c(Br)c(C)nn2C)c(C(=O)OC)c1C	101	83	97	96	109	·
Cc1cc(NC(=O)c2cccnc2Cl)ccc1NC(=O)c1cc2ccccc2o1	100	90	103	97	105	0.1
O=c1c(-c2ccc(Cl)cc2)[n+]([O-])c2ccccc2n1O	111	165*	79	49	60	1.6
Cc1cc(OC2CCCCC2)nc(NCc2ccccc2)n1	104	109	100	100	100	·
SMILES	MEP2 TOR yeast	LAP4 TOR yeast	CIT2 TOR yeast	AGP1 TOR yeast	RPL19A-GFP yeast	Yeast autofluor	others
COc1ccccc1OCC(=O)NCCS(=O)(=O)N1CCN(c2ccc(F)cc2)CC1	106	97	101	103	100	·
O=C1OC(c2ccc(F)cc2)=C/C1=C\c1ccc([N+](=O)[O-])o1	647*[may fluoresce green]	291*[may fluoresce green]	217*[may fluoresce green]	99	136	·	LAP4-GFP pick2=667*;MEP2 cherry2=+;RPL19A-GFP pick2=192;CIT2-GFP pick2=991*;AGP1-GFP pick2=174*
Cn1c(SCC(=O)Nc2ccc3c(c2)OCO3)nnc1C(F)(F)F	99	106	102	102	102	·
Cc1cc(Nc2cc(-c3ccccc3)nc(NCc3ccccc3)n2)n[nH]1	·	·	·	·	·	·	TORC1 bypass gr=3
Cc1ccc(CNc2nc(N)c([N+](=O)[O-])c(Nc3ccc(F)cc3)n2)cc1	103	100	111	102	102	·
CCCCC(=O)NC(=S)NNC(=O)CCc1ccccc1	109	150*	109	102	101	0.4	LAP4-GFP pick2=139;MEP2 cherry2=105;RPL19A-GFP pick2=104;CIT2-GFP pick2=123;AGP1-GFP pick2=97
O=C1C(Cl)=C(Nc2ccccc2O)C(=O)N1CCc1ccccc1	104	99	98	97	103	0.4
COC(=O)c1ccc([C@H]2C=C(C(=O)O)O[C@@H](OCc3ccc(CO)cc3)C2)cc1	95	102	88	89	102	·
Cc1ccc(S(=O)(=O)/N=C(\Sc2ccccc2)c2ccccc2)cc1	96	174*	80	104	89	0

From PubChem
